Each sequence was assayed against pT7_6His-AlfaTag-HOXD13 (human, UniProt P35453 263-343) (assay: PADIT-seq). Settings: dsDNA, one strand shown.
Sequence of pT7_6His-AlfaTag-HOXD13 (P35453 263-343): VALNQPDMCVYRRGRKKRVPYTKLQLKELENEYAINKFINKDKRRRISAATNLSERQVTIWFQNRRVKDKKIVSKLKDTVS

Sequence	binding signal
CTCGAGGATATCAAGATCTGGCCTCGGCTTTTTAACGGGAACCTCTAGCTAGCCGACTCACTATAGGGATAATCGCCCTGAGCAAAGACC	1.89 ± 0.0968 log2FC
CTCGAGGATATCAAGATCTGGCCTCGGCGTGGTAAAAGGAACCTCTAGCTAGCCGACTCACTATAGGGATAATCGCCCTGAGCAAAGACC	1.02 ± 0.077 log2FC
CTCGAGGATATCAAGATCTGGCCTCGGCCGCACCCGCGGAACCTCTAGCTAGCCGACTCACTATAGGGATAATCGCCCTGAGCAAAGACC	-1.02 ± 0.126 log2FC
CTCGAGGATATCAAGATCTGGCCTCGGCGTTTTACGCGGAACCTCTAGCTAGCCGACTCACTATAGGGATAATCGCCCTGAGCAAAGACC	2.22 ± 0.0821 log2FC
CTCGAGGATATCAAGATCTGGCCTCGGCCGTCTAAAAGGAACCTCTAGCTAGCCGACTCACTATAGGGATAATCGCCCTGAGCAAAGACC	-0.577 ± 0.117 log2FC
CTCGAGGATATCAAGATCTGGCCTCGGCTTTTTAGGAGGAACCTCTAGCTAGCCGACTCACTATAGGGATAATCGCCCTGAGCAAAGACC	1.41 ± 0.0944 log2FC
CTCGAGGATATCAAGATCTGGCCTCGGCGGGCTAAAAGGAACCTCTAGCTAGCCGACTCACTATAGGGATAATCGCCCTGAGCAAAGACC	-0.851 ± 0.105 log2FC
CTCGAGGATATCAAGATCTGGCCTCGGCTTTTTAGGTGGAACCTCTAGCTAGCCGACTCACTATAGGGATAATCGCCCTGAGCAAAGACC	-0.0749 ± 0.107 log2FC
CTCGAGGATATCAAGATCTGGCCTCGGCTTGCTAAAAGGAACCTCTAGCTAGCCGACTCACTATAGGGATAATCGCCCTGAGCAAAGACC	-0.271 ± 0.11 log2FC
CTCGAGGATATCAAGATCTGGCCTCGGCCTTTTAATCGGAACCTCTAGCTAGCCGACTCACTATAGGGATAATCGCCCTGAGCAAAGACC	1.35 ± 0.0812 log2FC
CTCGAGGATATCAAGATCTGGCCTCGGCATTTTATCGGGAACCTCTAGCTAGCCGACTCACTATAGGGATAATCGCCCTGAGCAAAGACC	1.85 ± 0.0758 log2FC
CTCGAGGATATCAAGATCTGGCCTCGGCACTGTAAAAGGAACCTCTAGCTAGCCGACTCACTATAGGGATAATCGCCCTGAGCAAAGACC	1.95 ± 0.0803 log2FC
CTCGAGGATATCAAGATCTGGCCTCGGCCCGTTAAAAGGAACCTCTAGCTAGCCGACTCACTATAGGGATAATCGCCCTGAGCAAAGACC	2.37 ± 0.0792 log2FC
CTCGAGGATATCAAGATCTGGCCTCGGCATTTTAAGTGGAACCTCTAGCTAGCCGACTCACTATAGGGATAATCGCCCTGAGCAAAGACC	1.18 ± 0.0951 log2FC
CTCGAGGATATCAAGATCTGGCCTCGGCACTTGGGCGGGAACCTCTAGCTAGCCGACTCACTATAGGGATAATCGCCCTGAGCAAAGACC	-1.04 ± 0.114 log2FC
CTCGAGGATATCAAGATCTGGCCTCGGCCTGCTAAAAGGAACCTCTAGCTAGCCGACTCACTATAGGGATAATCGCCCTGAGCAAAGACC	0.179 ± 0.113 log2FC
CTCGAGGATATCAAGATCTGGCCTCGGCATTTTATAGGGAACCTCTAGCTAGCCGACTCACTATAGGGATAATCGCCCTGAGCAAAGACC	3.25 ± 0.0782 log2FC
CTCGAGGATATCAAGATCTGGCCTCGGCTTTTTAGCCGGAACCTCTAGCTAGCCGACTCACTATAGGGATAATCGCCCTGAGCAAAGACC	-0.442 ± 0.12 log2FC
CTCGAGGATATCAAGATCTGGCCTCGGCGTTTTAGTAGGAACCTCTAGCTAGCCGACTCACTATAGGGATAATCGCCCTGAGCAAAGACC	1.61 ± 0.098 log2FC

Sequence	binding signal
CTCGAGGATATCAAGATCTGGCCTCGGCGTATTAAAAGGAACCTCTAGCTAGCCGACTCACTATAGGGATAATCGCCCTGAGCAAAGACC	2.14 ± 0.0726 log2FC
CTCGAGGATATCAAGATCTGGCCTCGGCGGACTAAAAGGAACCTCTAGCTAGCCGACTCACTATAGGGATAATCGCCCTGAGCAAAGACC	-0.896 ± 0.106 log2FC
CTCGAGGATATCAAGATCTGGCCTCGGCTTTTTAATAGGAACCTCTAGCTAGCCGACTCACTATAGGGATAATCGCCCTGAGCAAAGACC	2.75 ± 0.0795 log2FC
CTCGAGGATATCAAGATCTGGCCTCGGCGTGTTAAAAGGAACCTCTAGCTAGCCGACTCACTATAGGGATAATCGCCCTGAGCAAAGACC	1.46 ± 0.0736 log2FC
CTCGAGGATATCAAGATCTGGCCTCGGCTTTTTAAGGGGAACCTCTAGCTAGCCGACTCACTATAGGGATAATCGCCCTGAGCAAAGACC	1.83 ± 0.0924 log2FC
CTCGAGGATATCAAGATCTGGCCTCGGCCGCCCAACAGGAACCTCTAGCTAGCCGACTCACTATAGGGATAATCGCCCTGAGCAAAGACC	-0.724 ± 0.117 log2FC
CTCGAGGATATCAAGATCTGGCCTCGGCGCGCTCGCGGGAACCTCTAGCTAGCCGACTCACTATAGGGATAATCGCCCTGAGCAAAGACC	-1.06 ± 0.163 log2FC
CTCGAGGATATCAAGATCTGGCCTCGGCAATCTAAAAGGAACCTCTAGCTAGCCGACTCACTATAGGGATAATCGCCCTGAGCAAAGACC	-0.296 ± 0.111 log2FC
CTCGAGGATATCAAGATCTGGCCTCGGCAACGTAAAAGGAACCTCTAGCTAGCCGACTCACTATAGGGATAATCGCCCTGAGCAAAGACC	0.751 ± 0.0928 log2FC
CTCGAGGATATCAAGATCTGGCCTCGGCCTTTTACCCGGAACCTCTAGCTAGCCGACTCACTATAGGGATAATCGCCCTGAGCAAAGACC	-0.00238 ± 0.0891 log2FC
CTCGAGGATATCAAGATCTGGCCTCGGCATTTTACACGGAACCTCTAGCTAGCCGACTCACTATAGGGATAATCGCCCTGAGCAAAGACC	2.19 ± 0.0742 log2FC
CTCGAGGATATCAAGATCTGGCCTCGGCGCACTAAAAGGAACCTCTAGCTAGCCGACTCACTATAGGGATAATCGCCCTGAGCAAAGACC	0.431 ± 0.0748 log2FC
CTCGAGGATATCAAGATCTGGCCTCGGCCGCAGTCGCGGAACCTCTAGCTAGCCGACTCACTATAGGGATAATCGCCCTGAGCAAAGACC	-1.09 ± 0.145 log2FC
CTCGAGGATATCAAGATCTGGCCTCGGCATTTTAACCGGAACCTCTAGCTAGCCGACTCACTATAGGGATAATCGCCCTGAGCAAAGACC	1.17 ± 0.0785 log2FC
CTCGAGGATATCAAGATCTGGCCTCGGCAAGTTAAAAGGAACCTCTAGCTAGCCGACTCACTATAGGGATAATCGCCCTGAGCAAAGACC	1.07 ± 0.0825 log2FC
CTCGAGGATATCAAGATCTGGCCTCGGCATGTTAAAAGGAACCTCTAGCTAGCCGACTCACTATAGGGATAATCGCCCTGAGCAAAGACC	1.48 ± 0.0814 log2FC
CTCGAGGATATCAAGATCTGGCCTCGGCTGTATAAAAGGAACCTCTAGCTAGCCGACTCACTATAGGGATAATCGCCCTGAGCAAAGACC	2.01 ± 0.0809 log2FC
CTCGAGGATATCAAGATCTGGCCTCGGCTTTTTATCAGGAACCTCTAGCTAGCCGACTCACTATAGGGATAATCGCCCTGAGCAAAGACC	2.36 ± 0.0842 log2FC
CTCGAGGATATCAAGATCTGGCCTCGGCGTAATAAAAGGAACCTCTAGCTAGCCGACTCACTATAGGGATAATCGCCCTGAGCAAAGACC	2.86 ± 0.0699 log2FC
